Source: PubChem BioAssay (Tox21)
Where “and” joins values, the source holds several entries; their conditions need not be identical. Equal values may be shown once. Records with an inconclusive call do not appear. Entries that show only a call come without a potency. Values without a mark were called inactive. Calls of active or inactive are those of the source. Calls come from the whole dose curve; as a rule, active = well fitted curve in the direction sought with a large enough effect in the repeat runs; inconclusive = weak or mixed curves; inactive = no such curve, though single readings can be large; an effect the other way counts as inactive or inconclusive.

Columns and labels:
[1] = qHTS RealTime-Glo MT Cell Viability Assay in HepG2 cells - 8 hour (AID 1224873); note: nearly all actives have a fitted effect of over 55% in size
Outline: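 HepG2 cells mixed with RealTime-Glo MT reagents (NanoLuc plus cell-permeant prosubstrate) were seeded at 600 cells/well, incubated 5 h at 37 C/5% CO2, then pinned with compounds in DMSO; nonlytic luminescence tracked viability during 40 h treatment.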

[2] = A CellTox Green Cytotoxicity Assay to monitor cytotoxicity in HepG2 cells - 16 hour (AID 1224876); note: nearly all actives have a fitted effect of over 45% in size; note: potency is the fitted concentration of half-maximal effect
Outline: (§1)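 Real-time cytotoxicity: fluorescence of a cell-impermeant cyanine dye binding DNA of dead HepG2 cells, measured repeatedly (0–40 h) during compound exposure at 37 C. Cells seeded 600/well with reagent, dosed after 5 h.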

[3] = A CellTox Green Cytotoxicity Assay to monitor cytotoxicity in HepG2 cells - 40 hour (AID 1224879); note: nearly all actives have a fitted effect of over 40% in size; note: potency is the fitted concentration of half-maximal effect
Outline: as §1

[4] = qHTS RealTime-Glo MT Cell Viability Assay in HEK293 cells - 40 hour (AID 1224874); conditions: RealTime-Glo luminescence; max response: hits give low values; note: nearly all actives have a fitted effect of over 50% in size; note: potency is the fitted concentration of half-maximal effect
Outline: (§2)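 Luminescence, which tracks viable cell number through reduction of the prosubstrate to a NanoLuc substrate, was read over continuous 37 C culture. Cells (600/well) were premixed with reagent and rested 5 h before 23 nL of compound in DMSO was pinned.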

[5] = A CellTox Green Cytotoxicity Assay to monitor cytotoxicity in HEK293 cells - 24 hour (AID 1224875); note: series mostly up to about 77 µM; nearly all actives have a fitted effect of over 45% in size
Outline: (§3)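 Fluorescence from a DNA-binding dye excluded by viable cells was measured repeatedly in the same HEK293 wells (600 cells/well) during continuous compound exposure at 37 C. Each assay gives one read point: 0, 8, 16, 24, 32 or 40 h.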

[6] = qHTS RealTime-Glo MT Cell Viability Assay in HepG2 cells - 32 hour (AID 1224877); note: nearly all actives have a fitted effect of over 55% in size; note: potency is the fitted concentration of half-maximal effect
Outline: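 Cell number in HepG2 cultures estimated from NanoLuc luminescence generated by metabolic reduction of a prosubstrate by living cells. The homogeneous, nonlytic format allowed repeated reads at 0, 8, 16, 24, 32 and 40 h of compound exposure.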

[7] = qHTS RealTime-Glo MT Cell Viability Assay in HEK293 cells - 0 hour (AID 1224880); note: nearly all actives have a fitted effect of over 45% in size; note: potency is the fitted concentration of half-maximal effect
Outline: as §2

[8] = A CellTox Green Cytotoxicity Assay to monitor cytotoxicity in HepG2 cells - 24 hour (AID 1224878); note: nearly all actives have a fitted effect of over 45% in size; note: potency is the fitted concentration of half-maximal effect
Outline: as §1

[9] = qHTS RealTime-Glo MT Cell Viability Assay in HEK293 cells - 16 hour (AID 1224872); note: nearly all actives have a fitted effect of over 50% in size; note: potency is the fitted concentration of half-maximal effect
Outline: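 Homogeneous bioluminescent viability format in HEK293 cells (600 cells/well). Following 5 h at 37 C/5% CO2, 23 nL compound was pintooled; the signal was measured repeatedly during 40 h incubation.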

[10] = A CellTox Green Cytotoxicity Assay to monitor cytotoxicity in HEK293 cells - 40 hour (AID 1224871); note: nearly all actives have a fitted effect of over 45% in size; note: potency is the fitted concentration of half-maximal effect
Outline: as §3

CN1CCN(CCCN2c3ccccc3Sc3ccc(S(=O)(=O)N(C)C)cc32)CC1
Potency [1]: inactive
Potency [2]: 23.9 µM (active)
Potency [3]: 26.8 µM (active)

CCOC(=O)CC(=O)C(=O)OCC
Potency [1]: inactive
Potency [4]: 43.6 µM (active)
Potency [5]: inactive
Potency [2]: inactive
Potency [6]: inactive
Potency [3]: inactive
Potency [7]: inactive

CC1=C(C=O)C(C)(C)CCC1
Potency [1]: inactive
Potency [2]: inactive
Potency [6]: inactive
Potency [8]: inactive
Potency [3]: inactive

COc1cc2c(N3CCN(C(=O)Nc4ccc(OC(C)C)cc4)CC3)ncnc2cc1OCCCN1CCCCC1
Potency [1]: inactive
Potency [4]: 9.52 µM (active)
Potency [5]: inactive
Potency [2]: inactive
Potency [6]: inactive
Potency [3]: 26.8 µM (active)
Potency [7]: inactive

CC(=O)OCC(=O)[C@H]1CC[C@H]2[C@@H]3CCC4=CC(=O)CC[C@]4(C)[C@H]3CC[C@]12C
Potency [1]: inactive
Potency [5]: inactive
Potency [2]: inactive
Potency [6]: inactive
Potency [8]: inactive
Potency [3]: inactive
Potency [7]: 9.52 µM (active)

CC1=CC(O)CC(C)(C)C1 (stereo not drawn)
Potency [9]: inactive
Potency [1]: inactive
max response [4]: 8.3%
Potency [5]: inactive
Potency [2]: inactive
Potency [6]: inactive
Potency [8]: inactive
Potency [3]: inactive
Potency [7]: inactive

CC(C)c1nnc2ccc(-c3ocnc3-c3cc(F)ccc3F)cn12
Potency [10]: inactive
Potency [1]: inactive
Potency [5]: inactive
Potency [6]: inactive
Potency [8]: inactive
Potency [3]: inactive
Potency [7]: inactive

CCCCC(=O)O[C@]1(C(=O)CO)[C@@H](C)C[C@H]2[C@@H]3CCC4=CC(=O)C=C[C@]4(C)[C@@]3(F)[C@@H](O)C[C@@]21C
Potency [10]: 54.9 µM (active)
Potency [5]: inactive
Potency [2]: inactive
Potency [6]: inactive
Potency [8]: inactive
Potency [3]: inactive
Potency [7]: inactive

O=C(CCC1CCN(Cc2ccccc2)CC1)c1ccc2c(c1)NCCCC2
Potency [1]: inactive
Potency [5]: inactive
Potency [2]: inactive
Potency [6]: inactive
Potency [7]: inactive

CC(=O)Oc1ccc2c(c1)CC[C@@H]1[C@@H]2CC[C@]2(C)[C@@H](O)CC[C@@H]12
Potency [1]: inactive
Potency [5]: inactive
Potency [2]: inactive
Potency [6]: inactive
Potency [7]: inactive

N#C/C(=C1\SCC(c2ccccc2Cl)S1)n1ccnc1 (stereo not drawn)
Potency [10]: inactive
Potency [1]: inactive
Potency [5]: inactive
Potency [6]: inactive
Potency [8]: inactive
Potency [3]: inactive
Potency [7]: inactive

COCc1c(C(C)C)nc(C(C)C)c(/C=C/[C@@H](O)C[C@@H](O)CC(=O)O)c1-c1ccc(F)cc1
Potency [10]: inactive
Potency [5]: inactive
Potency [2]: inactive
Potency [8]: 301 nM (active) and 4.32 µM (active)
Potency [3]: 379 nM (active) and 4.84 µM (active)

CCCCN(CCCC)C(=S)SSC(=S)N(CCCC)CCCC
Potency [4]: 38.5 µM (active)
Potency [5]: inactive
Potency [2]: inactive
Potency [6]: inactive
Potency [3]: inactive
Potency [7]: inactive

Nc1nccs1
Potency [9]: inactive
Potency [1]: inactive
max response [4]: -15.6%
Potency [6]: inactive
Potency [8]: inactive
Potency [3]: inactive
Potency [7]: inactive

Cc1ccc(/C=N/n2c(-c3ccccc3)csc2=S)cc1
Potency [10]: inactive
Potency [1]: inactive
Potency [2]: inactive
Potency [6]: inactive
Potency [3]: inactive
Potency [7]: inactive

CNCCCC1c2ccccc2C=Cc2ccccc21
Potency [9]: inactive
Potency [1]: inactive
Potency [4]: 23.9 µM (active)
Potency [2]: 23.9 µM (active)
Potency [6]: 23.9 µM (active)
Potency [8]: 23.9 µM (active)
Potency [3]: 23.9 µM (active)

CCOc1cc(N)c(Cl)cc1C(=O)NCC1CN(Cc2ccc(F)cc2)CCO1 (stereo not drawn)
Potency [10]: inactive
Potency [5]: inactive
Potency [6]: inactive
Potency [8]: inactive
Potency [3]: inactive
Potency [7]: inactive

COc1cc2ncnc(Nc3ccc(F)c(Cl)c3)c2cc1OCCCN1CCOCC1
Potency [9]: 9.52 µM (active)
Potency [4]: 10.7 µM (active)
Potency [2]: 23.9 µM (active)
Potency [6]: 23.9 µM (active)
Potency [8]: 23.9 µM (active)
Potency [3]: 23.9 µM (active)

O=C(N[C@@H](c1ccccc1)[C@@H]1CCCCN1)c1cccc(C(F)(F)F)c1Cl
Potency [1]: inactive
Potency [4]: 24.5 µM (active)
Potency [6]: 43.6 µM (active)
Potency [3]: 34.7 µM (active)

O=C(CCCCCCC(=O)Nc1ccccc1)NO
Potency [10]: inactive
Potency [5]: inactive
Potency [2]: inactive
Potency [8]: inactive
Potency [3]: 2.68 µM (active)
Potency [7]: inactive

C/C=C/C=C/CCCCCCCO
Potency [9]: inactive
Potency [1]: inactive
max response [4]: -18.5%
Potency [5]: inactive
Potency [2]: inactive
Potency [6]: inactive
Potency [8]: inactive
Potency [7]: inactive

Cc1ccc(Nc2nccc(N(C)c3ccc4c(C)n(C)nc4c3)n2)cc1S(N)(=O)=O
Potency [1]: inactive
Potency [4]: 1.34 µM (active)
Potency [5]: inactive
Potency [2]: inactive
Potency [6]: inactive
Potency [8]: inactive
Potency [3]: inactive
Potency [7]: inactive
